Measurements from the supplement of paper PMC10849652.
Of roughly 8,800 targets only a part is listed; those with a hit were picked by preference. About 0.5% of all pairs of compound and target were hits. Unmarked numbers belong to inactive results.

Columns and labels:
Experiment in all cases: log2 fold change, soluble protein after heating vs DMSO (PISA); higher = thermal stabilisation; K562 lysate, 10 uM; active = over 0.2 and 3.5 SD of the protein, either way, in both replicates (recomputed)
erlotinib = compound: C#Cc1cccc(Nc2ncnc3cc(OCCOC)c(OCCOC)cc23)c1 [erlotinib]
Method in brief: (§1)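 A 30 min treatment with 10 μM compound was applied to crude K562 extract at 1 mg/mL protein in PBS pH 7.4 with 1 mM MgCl2. Heating for 3 min spanned 48°C-58°C, after which aliquots were pooled, adjusted to 0.5% NP-40 at 4°C and spun at 21,000xg for 90 min. TMTpro 16plex LC-MS/MS of the supernatant, with channel sums equalised, gave values recorded as log-two fold change in thermal stability against solvent controls, from duplicates.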

[1] = compound: C/C(=N\NC(=O)C1=CC(=CC=C1)S(=O)(=O)N2CCOCC2)/C3=C(C=CC(=C3)Cl)O
Method in brief: as §1

[2] = compound: C1=CC(=CC=C1C2=NC3=C(N2)C=C(C=C3)C(=O)N)OC4=CC=C(C=C4)Cl
Method in brief: as §1

[3] = compound: C1=CC2=C(C=CC(=C2)/C=C\3/C(=O)NC(=NCC4=CC=CS4)S3)N=C1
Method in brief: as §1

[4] = compound: C1=CC2=NC=CN=C2C=C1/C=C/3\C(=O)NC(=O)S3
Method in brief: as §1

[5] = compound: C1=CC=C(C=C1)C2=NC(=C(N2)C3=CC=NC=C3)C4=CC(=C(C=C4)Cl)O
Method in brief: as §1

[6] = compound: C1=CC=C2C(=C1)C3=NNC4=CC=CC(=C43)C2=O
Method in brief: as §1

[7] = compound: C1CCN(C1)C(=O)NC2=CC=CC(=C2)NC3=NC=C(C(=N3)NCCC4=CN=CN4)Br
Method in brief: as §1

[8] = compound: C1CN(CCC1(CC2=CC=C(C=C2)Cl)N)C3=NC=NC4=C3C=CN4
Method in brief: as §1

IRAK-1-4 Inhibitor I = compound: C1COCCN1CCN2C3=CC=CC=C3N=C2NC(=O)C4=CC(=CC=C4)[N+](=O)[O-] [IRAK-1-4 Inhibitor I]
Method in brief: as §1

ibrutinib = compound: C=CC(=O)N1CCC[C@@H](n2nc(-c3ccc(Oc4ccccc4)cc3)c3c(N)ncnc32)C1 [ibrutinib]
Method in brief: as §1

ralimetinib = compound: CC(C)(C)Cn1c(N)nc2ccc(-c3[nH]c(C(C)(C)C)nc3-c3ccc(F)cc3)nc21 [ralimetinib]
Method in brief: as §1

[9] = compound: CC(C)(O)CC(=O)NCCn1ccc2ncnc(Nc3ccc(Oc4cccc(C(F)(F)F)c4)c(Cl)c3)c21
Method in brief: as §1

[10] = compound: CC(C)C1=C2N=C(C=C(N2N=C1)NCC3=CC=CC=C3)NCCCCCCN
Method in brief: as §1

[11] = compound: CC1=C(C(CC(=O)N1)C2=CC=C(C=C2)C(F)(F)F)C(=O)NC3=C(C=C4C(=C3)C=NN4)F
Method in brief: as §1

[12] = compound: CC1=C(C2=C(C=C1)C(=O)C3=CC=CC=C3N2CCCN)C
Method in brief: as §1

[13] = compound: CC1=C(C=C(C=C1)NC(=O)C2=CC(=CC=C2)C(C)(C)C#N)NC3=CC4=C(C=C3)N=CN(C4=O)C
Method in brief: as §1

[14] = compound: CC1=C(C=C(C=C1)NC(=O)C2=CC(=CC=C2)N(C)C)NC(=O)C3=CC=C(C=C3)O
Method in brief: as §1

[15] = compound: CC(=O)c1cnc2ccc(-c3cc(Cl)c(O)c(Cl)c3)nc2c1N[C@H]1CC[C@H](CN(C)C)CC1
Method in brief: as §1

[16] = compound: CC1=CC=C(C=C1)SC2=C3C=C(SC3=CN=C2)C(=O)N
Method in brief: as §1

Chain of UniProt Q6NUM9 (Q6NUM9 whole entry, looked up): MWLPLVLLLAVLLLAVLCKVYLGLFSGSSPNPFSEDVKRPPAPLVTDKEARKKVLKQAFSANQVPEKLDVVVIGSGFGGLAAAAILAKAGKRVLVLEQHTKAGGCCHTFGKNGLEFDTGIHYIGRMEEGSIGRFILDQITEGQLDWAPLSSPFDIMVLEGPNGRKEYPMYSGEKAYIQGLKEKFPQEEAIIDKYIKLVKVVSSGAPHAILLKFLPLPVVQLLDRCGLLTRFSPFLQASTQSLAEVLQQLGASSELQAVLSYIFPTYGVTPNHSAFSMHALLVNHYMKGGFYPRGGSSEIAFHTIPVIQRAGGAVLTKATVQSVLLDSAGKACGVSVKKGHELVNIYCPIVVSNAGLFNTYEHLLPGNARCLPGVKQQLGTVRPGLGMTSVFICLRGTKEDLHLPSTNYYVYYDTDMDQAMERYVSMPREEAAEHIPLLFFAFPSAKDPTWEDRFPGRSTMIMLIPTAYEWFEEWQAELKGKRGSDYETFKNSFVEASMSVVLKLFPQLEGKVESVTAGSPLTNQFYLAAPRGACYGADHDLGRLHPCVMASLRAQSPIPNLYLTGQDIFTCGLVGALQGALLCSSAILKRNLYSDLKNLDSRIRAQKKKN
Chain of UniProt Q9NR31 (Q9NR31 whole entry, looked up): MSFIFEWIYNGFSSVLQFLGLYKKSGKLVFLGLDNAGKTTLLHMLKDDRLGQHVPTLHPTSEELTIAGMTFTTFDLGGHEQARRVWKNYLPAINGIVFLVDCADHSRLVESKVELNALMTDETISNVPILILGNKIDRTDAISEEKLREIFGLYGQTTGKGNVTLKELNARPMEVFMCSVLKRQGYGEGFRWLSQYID
Chain of UniProt Q86VV8 (Q86VV8 whole entry, looked up): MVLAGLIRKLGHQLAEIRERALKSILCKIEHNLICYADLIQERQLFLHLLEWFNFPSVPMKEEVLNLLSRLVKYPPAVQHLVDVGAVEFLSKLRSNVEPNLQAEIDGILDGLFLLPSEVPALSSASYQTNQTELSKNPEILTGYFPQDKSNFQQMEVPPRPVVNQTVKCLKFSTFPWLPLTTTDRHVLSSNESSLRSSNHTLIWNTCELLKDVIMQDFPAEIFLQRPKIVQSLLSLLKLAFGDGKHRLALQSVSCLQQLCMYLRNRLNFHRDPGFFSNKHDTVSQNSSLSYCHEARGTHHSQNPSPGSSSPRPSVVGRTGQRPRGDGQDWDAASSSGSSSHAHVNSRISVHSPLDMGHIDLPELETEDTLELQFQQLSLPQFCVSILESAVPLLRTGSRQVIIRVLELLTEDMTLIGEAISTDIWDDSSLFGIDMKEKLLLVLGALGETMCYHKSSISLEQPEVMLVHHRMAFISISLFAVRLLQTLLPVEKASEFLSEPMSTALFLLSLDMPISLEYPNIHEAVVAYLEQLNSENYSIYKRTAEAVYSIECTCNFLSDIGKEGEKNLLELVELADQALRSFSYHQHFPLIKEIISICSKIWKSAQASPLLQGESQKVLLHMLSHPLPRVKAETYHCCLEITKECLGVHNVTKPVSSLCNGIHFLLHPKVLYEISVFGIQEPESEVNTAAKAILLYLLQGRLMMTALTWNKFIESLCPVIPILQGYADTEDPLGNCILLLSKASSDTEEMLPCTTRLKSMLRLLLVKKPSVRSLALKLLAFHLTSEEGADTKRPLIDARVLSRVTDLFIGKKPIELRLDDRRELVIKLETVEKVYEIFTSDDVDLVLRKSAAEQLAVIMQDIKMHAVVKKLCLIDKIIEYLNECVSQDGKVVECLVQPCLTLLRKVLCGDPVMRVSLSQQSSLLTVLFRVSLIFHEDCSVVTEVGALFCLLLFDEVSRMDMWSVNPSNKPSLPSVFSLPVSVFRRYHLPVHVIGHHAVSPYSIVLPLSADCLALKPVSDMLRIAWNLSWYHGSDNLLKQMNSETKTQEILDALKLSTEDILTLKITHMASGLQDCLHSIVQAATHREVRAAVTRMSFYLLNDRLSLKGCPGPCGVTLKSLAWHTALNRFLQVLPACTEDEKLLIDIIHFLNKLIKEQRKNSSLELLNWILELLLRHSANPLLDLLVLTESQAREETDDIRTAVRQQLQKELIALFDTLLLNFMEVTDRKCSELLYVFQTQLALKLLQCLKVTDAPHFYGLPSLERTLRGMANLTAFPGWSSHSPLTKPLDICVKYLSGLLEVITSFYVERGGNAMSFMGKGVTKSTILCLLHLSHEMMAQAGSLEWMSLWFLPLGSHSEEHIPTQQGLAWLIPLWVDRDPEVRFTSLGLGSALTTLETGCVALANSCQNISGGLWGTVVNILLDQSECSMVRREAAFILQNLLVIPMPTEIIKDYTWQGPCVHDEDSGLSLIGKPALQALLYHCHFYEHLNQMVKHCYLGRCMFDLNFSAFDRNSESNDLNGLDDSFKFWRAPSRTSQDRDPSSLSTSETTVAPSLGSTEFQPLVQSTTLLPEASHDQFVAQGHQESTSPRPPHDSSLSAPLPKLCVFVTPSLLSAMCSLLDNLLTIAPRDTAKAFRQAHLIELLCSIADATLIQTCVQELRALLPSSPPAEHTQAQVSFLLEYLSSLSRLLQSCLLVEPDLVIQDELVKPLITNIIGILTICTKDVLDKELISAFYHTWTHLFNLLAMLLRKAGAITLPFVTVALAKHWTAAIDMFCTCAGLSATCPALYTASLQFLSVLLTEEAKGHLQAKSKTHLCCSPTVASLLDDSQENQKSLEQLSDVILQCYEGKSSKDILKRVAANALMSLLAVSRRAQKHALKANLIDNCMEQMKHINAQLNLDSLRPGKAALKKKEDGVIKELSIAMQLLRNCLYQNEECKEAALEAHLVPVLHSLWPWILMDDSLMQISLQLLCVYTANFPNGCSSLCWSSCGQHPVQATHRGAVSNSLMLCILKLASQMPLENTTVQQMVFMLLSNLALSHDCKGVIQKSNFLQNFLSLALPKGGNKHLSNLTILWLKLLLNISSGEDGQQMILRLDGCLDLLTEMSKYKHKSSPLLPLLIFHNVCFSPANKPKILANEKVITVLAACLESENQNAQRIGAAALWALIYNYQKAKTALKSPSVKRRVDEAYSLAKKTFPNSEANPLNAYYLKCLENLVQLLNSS
Chain of UniProt Q15418 (Q15418 whole entry, looked up): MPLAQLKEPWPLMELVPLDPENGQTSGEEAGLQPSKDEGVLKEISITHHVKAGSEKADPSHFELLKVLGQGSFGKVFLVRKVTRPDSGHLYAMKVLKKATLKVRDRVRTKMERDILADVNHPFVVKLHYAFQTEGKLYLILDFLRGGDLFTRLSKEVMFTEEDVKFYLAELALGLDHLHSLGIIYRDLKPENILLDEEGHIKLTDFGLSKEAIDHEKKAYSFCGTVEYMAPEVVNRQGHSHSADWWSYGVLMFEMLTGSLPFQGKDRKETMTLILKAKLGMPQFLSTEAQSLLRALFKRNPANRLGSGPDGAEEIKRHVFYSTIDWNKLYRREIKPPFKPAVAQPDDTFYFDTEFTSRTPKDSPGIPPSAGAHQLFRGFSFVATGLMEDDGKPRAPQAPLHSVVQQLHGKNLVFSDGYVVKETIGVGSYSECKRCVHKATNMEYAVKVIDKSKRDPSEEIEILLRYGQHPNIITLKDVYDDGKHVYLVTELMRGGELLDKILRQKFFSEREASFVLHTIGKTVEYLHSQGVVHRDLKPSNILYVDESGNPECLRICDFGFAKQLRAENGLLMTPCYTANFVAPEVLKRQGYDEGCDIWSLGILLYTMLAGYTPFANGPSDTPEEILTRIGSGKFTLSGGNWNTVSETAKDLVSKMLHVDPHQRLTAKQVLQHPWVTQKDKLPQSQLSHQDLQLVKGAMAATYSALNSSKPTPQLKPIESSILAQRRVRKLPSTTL
Chain of UniProt Q15404 (Q15404 whole entry, looked up): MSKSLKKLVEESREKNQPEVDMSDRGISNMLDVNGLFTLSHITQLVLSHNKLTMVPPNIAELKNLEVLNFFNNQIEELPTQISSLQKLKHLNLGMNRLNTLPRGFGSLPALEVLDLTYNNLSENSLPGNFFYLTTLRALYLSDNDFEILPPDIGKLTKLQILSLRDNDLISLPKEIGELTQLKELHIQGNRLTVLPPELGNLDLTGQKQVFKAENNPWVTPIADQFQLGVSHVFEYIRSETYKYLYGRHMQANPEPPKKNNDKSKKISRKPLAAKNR
Chain of UniProt P35249 (P35249 whole entry, looked up): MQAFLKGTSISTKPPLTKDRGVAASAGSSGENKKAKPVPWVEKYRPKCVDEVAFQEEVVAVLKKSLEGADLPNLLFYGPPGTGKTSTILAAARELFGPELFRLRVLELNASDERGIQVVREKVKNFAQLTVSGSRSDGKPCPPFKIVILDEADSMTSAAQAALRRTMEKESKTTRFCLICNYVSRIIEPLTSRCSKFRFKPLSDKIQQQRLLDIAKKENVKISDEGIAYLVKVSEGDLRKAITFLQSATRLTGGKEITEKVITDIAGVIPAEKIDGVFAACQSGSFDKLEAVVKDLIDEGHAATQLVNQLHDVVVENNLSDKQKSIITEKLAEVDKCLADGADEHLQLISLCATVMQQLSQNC
Chain of UniProt Q8TBN0 (Q8TBN0 whole entry, looked up): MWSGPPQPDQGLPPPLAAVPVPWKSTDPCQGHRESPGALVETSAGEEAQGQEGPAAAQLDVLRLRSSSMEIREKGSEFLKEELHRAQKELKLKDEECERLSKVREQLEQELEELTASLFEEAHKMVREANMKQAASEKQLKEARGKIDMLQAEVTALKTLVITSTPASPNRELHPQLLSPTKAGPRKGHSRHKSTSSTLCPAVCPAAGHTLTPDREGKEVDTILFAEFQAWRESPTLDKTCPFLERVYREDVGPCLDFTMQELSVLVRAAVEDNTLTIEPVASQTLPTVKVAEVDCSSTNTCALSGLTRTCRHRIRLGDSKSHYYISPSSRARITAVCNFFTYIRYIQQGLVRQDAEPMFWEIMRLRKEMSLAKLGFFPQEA
Chain of UniProt P60059 (P60059 whole entry, looked up): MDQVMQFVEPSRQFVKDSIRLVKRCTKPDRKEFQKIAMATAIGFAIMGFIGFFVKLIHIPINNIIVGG

Target | log2 fold change (erlotinib) | log2 fold change [1] | log2 fold change [2] | log2 fold change [3] | log2 fold change [4] | log2 fold change [5] | log2 fold change [6] | log2 fold change [7] | log2 fold change [8] | log2 fold change (IRAK-1-4 Inhibitor I) | log2 fold change (ibrutinib) | log2 fold change (ralimetinib) | log2 fold change [9] | log2 fold change [10] | log2 fold change [11] | log2 fold change [12] | log2 fold change [13] | log2 fold change [14] | log2 fold change [15] | log2 fold change [16]
RECQL4 (UniProt O94761) | -0.041 | 0.023 | -0.025 | 0.195 | -0.081 | 0.018 | -0.039 | -0.035 | 0.013 | 0.015 | 0.016 | -0.034 | -0.06 | 0.039 | -0.017 | 0.076 | 0 | 0.044 |  | 
RPTOR (UniProt Q8N122) | 0.032 | 0.002 | 0.062 | 0.013 | 0.017 | -0.002 | -0.002 | -0.036 | -0.015 | 0.003 | -0.042 | -0.001 | -0.045 | -0.012 | 0.005 | -0.039 | 0.005 | 0.038 | 0.008 | 0.01
RXRB isoform 3 (UniProt P28702) | -0.025 | 0.006 | -0.038 | -0.014 | 0.051 |  | -0.039 | 0.011 | -0.015 |  | 0.047 |  |  | 0.106 | 0.026 | -0.005 | 0.011 |  | -0.037 | -0.109
RNF149 (UniProt Q8NC42) | -0.044 | -0.03 | 0.003 | -0.046 | 0.135 | -0.021 | -0.031 |  |  | 0.068 | 0.04 | 0.044 | -0.041 | -0.005 | -0.021 | 0.001 | -0.014 | 0.113 | 0.023 | 0.06
RFC4 (UniProt P35249) | 0.006 | 0.027 | -0.033 | -0.027 | 0.018 | 0.007 | -0.056 | -0.022 | -0.012 | -0.018 | -0.01 | -0.01 | -0.015 | 0.032 | 0 | 0.026 | -0.001 | 0.002 | -0.008 | 0.019
RSU1 (UniProt Q15404) | 0.017 | 0.006 | -0.039 | -0.052 | -0.011 | -0.003 | 0.017 | 0.009 | -0.027 | 0 | 0 | -0.005 | -0.02 | 0.005 | 0.019 | -0.022 | -0.017 | -0.027 | 0.005 | -0.012
RPS6KA1 (UniProt Q15418) | 0.001 | -0.064 | 0.006 | -0.029 | 0.04 | 0.13 | 0.509 (active) | -0.009 | 0.06 | -0.036 | 0.047 | 0.32 | -0.077 | -0.011 | -0.032 | -0.035 | -0.043 | -0.052 | 0.555 (active) | -0.023
SAR1A (UniProt Q9NR31) | -0.268 | -0.112 | 0.05 | -0.019 | -0.063 | -0.056 | 0.048 | -0.08 | 0.001 | -0.029 | -0.082 | 0.027 | -0.028 | 0.026 | 0.163 | -0.042 | 0.021 | -0.045 | -0.105 | 0.112
SAMD4A (UniProt Q9UPU9) | -0.172 | -0.014 | 0.11 | 0.097 | -0.153 | 0.11 | -0.041 | -0.046 | 0.013 | 0.063 | -0.014 | 0.395 | 0.097 | 0.094 |  | -0.008 | 0.025 | 0.196 | 0.052 | 0.088
SEC24D isoform 2 (UniProt O94855) | 0.016 | 0.04 | 0.012 | 0.008 | 0.032 | 0.022 | 0.001 | -0.013 | 0.004 | -0.002 | 0.005 | 0.01 | -0.018 | 0 | -0.009 | -0.011 | 0.019 | -0.035 | -0.024 | 0.023
RETSAT (UniProt Q6NUM9) | -0.092 | 0.054 | 0.026 | 0.021 | -0.092 | -0.004 | -0.152 | -0.077 | -0.052 | 0.148 | -0.091 | -0.057 | -0.134 | 0.07 |  | -0.113 | 0.226 | -0.015 | 0.073 | -0.24
SEC61G (UniProt P60059) | 0.065 | -0.196 | -0.111 | 0.032 | 0.043 | 0.032 | -0.126 | -0.096 | 0.065 | 0.083 | 0.037 | -0.019 | -0.229 | -0.052 | -0.081 | -0.053 | 0.071 | 0.004 | 0 | 0.052
ROCK1 (UniProt Q13464) | -0.01 | 0.029 | 0 | 0.075 | -0.036 | -0.004 | -0.041 | 0.008 | 0.075 | 0.004 | -0.002 | -0.005 | -0.021 | -0.003 | 0.096 | -0.041 | 0.006 | 0.024 | -0.027 | 0.002
RAI14 isoform 2 (UniProt Q9P0K7) | 0.015 | 0.006 | -0.007 | 0.004 | 0.001 | 0.021 | 0.02 | 0 | -0.018 | -0.028 | -0.019 | -0.011 | -0.01 | -0.004 | 0.017 | -0.024 | 0.01 | 0.024 | -0.007 | 0.001
RAB3IL1 (UniProt Q8TBN0) | -0.026 | 0.005 | -0.021 | 0.024 | -0.05 | 0.053 | -0.038 | -0.013 | -0.003 | 0.011 | 0.03 | 0.021 | -0.022 | 0.004 | 0.116 | -0.006 | 0.02 | -0.024 | -0.035 | 0.003
RAD54L2 (UniProt Q9Y4B4) | 0.186 | -0.176 | -0.103 | -0.035 | -0.135 |  | 0.002 | -0.046 | 0.055 |  | -0.005 |  |  | -0.073 | 0.131 | -0.051 | 0.031 |  | 0.23 | 0.094
RTTN (UniProt Q86VV8) | -0.002 | -0.196 | -0.123 | -0.103 | 0.045 | -0.043 | -0.056 | 0.14 | 0.036 | 0.098 | 0.095 | 0.145 | -0.137 | 0.379 | -0.053 | 0.015 |  | -0.004 | 0.155 | 0.112
